Measured values published in PubChem BioAssay AID624267 (The Scripps Research Institute Molecular Screening Center, 2012).
The campaign covered roughly 360,000 compounds. About 1,400 (0.39%) were called active. The sample holds actives, similar compounds and a random draw of the others, so the mix is not that of the screen. No stated cut-off is given here; in the data, active means inhibition above about 21%; inactive means the rest.

target: Receptor-interacting serine/threonine-protein kinase 2 (Homo sapiens) (UniProt O43353); assay: NOD2-RIPK2 binding disruptors in cells, primary screen, fluorescence, CHO cells, BLA complementation (AID 624267); details: CHO BLA complementation NOD2-RIPK2, CCF4 ratio; at 4.98 µM; active compounds read high;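 further: 0% = vehicle only and 100% = reference blocker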
Sequence (O43353 whole entry, looked up): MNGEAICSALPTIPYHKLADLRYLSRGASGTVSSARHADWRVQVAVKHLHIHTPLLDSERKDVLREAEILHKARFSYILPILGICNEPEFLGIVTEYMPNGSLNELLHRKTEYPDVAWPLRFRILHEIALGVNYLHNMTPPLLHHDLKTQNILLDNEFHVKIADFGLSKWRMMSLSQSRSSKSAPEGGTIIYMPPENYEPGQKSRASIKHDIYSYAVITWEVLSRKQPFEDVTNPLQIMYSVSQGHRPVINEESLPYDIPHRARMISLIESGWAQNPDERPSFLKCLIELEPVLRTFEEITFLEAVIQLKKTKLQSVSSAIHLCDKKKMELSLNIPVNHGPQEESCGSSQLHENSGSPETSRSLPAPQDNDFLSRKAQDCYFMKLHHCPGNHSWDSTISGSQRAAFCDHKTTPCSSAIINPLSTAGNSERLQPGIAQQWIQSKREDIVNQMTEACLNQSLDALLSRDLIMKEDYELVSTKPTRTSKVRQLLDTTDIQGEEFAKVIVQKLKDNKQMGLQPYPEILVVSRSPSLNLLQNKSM

Compound | inhibition
CN(C)S(=O)(=O)c1cccc(C(=O)OCC(=O)N2CCCC2=O)c1 | -8.86% (inactive)
CCOC(=O)C1=C(C)N(C[C@@H]2CC[C@@H](Cc3ccc(-c4ccccc4)cc3)O2)C(=O)NC1c1ccc([N+](=O)[O-])cc1 (stereo partly specified) | 22.2% (active)
C[C@@H]1CN([C@H](C)CO)C(=O)c2cc(-c3ccc(F)cc3)cnc2O[C@H]1CN(C)C(=O)c1ccc(F)cc1 | -5.43% (inactive)
O=C(CN1CCOCC1)Nc1c2c(nc3c1CCC3)CCC2 | -11.5% (inactive)
COc1cccc2sc(N(CCCN(C)C)C(=O)CCS(=O)(=O)c3ccccc3)nc12 | 31.7% (active)
CC(=O)Nc1ccc(C=Cc2ccc([N+](=O)[O-])cc2)cc1 | 23.5% (active)
O=C(CN1C(=O)NC2(CCCCC2)C1=O)N1CCN(C(=O)c2cccs2)CC1 | -8.73% (inactive)
CC(C)(C)NC(=O)COC(=O)c1cc(Br)ccc1Cl | -6.13% (inactive)
O=C(O)c1ccc2c(c1)C(=O)N(c1ccc(/C=C/C(=O)c3ccccc3)cc1)C2=O | 23.8% (active)
Cc1ccc(CS(=O)(=O)CCC(=O)NCc2ccc(F)cc2)cc1 | 10.2% (inactive)
CC(=O)c1cc(C#N)c(N2CC(C)OC(C)C2)nc1C (stereo unspecified) | 0.19% (inactive)
CCc1nn(CCCC(=O)Nc2ccc(C)cc2C)c(=O)c2cc3occc3n12 | 4.65% (inactive)
O=C(NC(=S)NC1CCSC1=O)c1ccccc1F (stereo unspecified) | -9.93% (inactive)
CC1CC(C)CN(S(=O)(=O)c2cccc(C(=O)N3C(=O)c4cccc(N)c4C3=O)c2)C1 (stereo unspecified) | 30.1% (active)
O=[N+]([O-])c1ccc(CN2CC(N3CC=CC3)CS2(=O)=O)cc1 (stereo unspecified) | -11% (inactive)
COC(=O)Cc1cc(=O)oc2c(C)c(O)ccc12 | 33.2% (active)
CC1=C(C(=O)OC2CCCCC2)C(c2cccnc2)n2ncnc2N1 (stereo unspecified) | 7.46% (inactive)
COC(=O)c1ccc(C2NC(=O)NC(C)=C2C(=O)N(C)C)cc1 (stereo unspecified) | -10% (inactive)
Cc1ccccc1C(=O)NCC(c1ccco1)N1CCc2ccccc21 (stereo unspecified) | 7.15% (inactive)

Compound | inhibition
Cc1ccnc(NS(=O)(=O)c2ccc(NC(=O)c3oc4ccccc4c3C)cc2)n1 | 7.08% (inactive)
CCOc1ccc(-c2nnc3ccc(SC)nn23)cc1 | 9.56% (inactive)
CC1CCN(C(=O)c2ccccc2NC(=O)Cc2ccccc2)CC1 | -1.45% (inactive)
COc1ccc(C2CC(c3cccs3)Nc3nnnn32)cc1 (stereo unspecified) | -2.81% (inactive)
Cc1ccc(S(=O)(=O)N2CCN=C2SCc2c(F)cccc2Cl)cc1 | 4.62% (inactive)
CN1CCC[C@@H]1CCO[C@](C)(c1ccccc1)c1ccc(Cl)cc1 | 14.6% (inactive)
CCCCCNC(=O)C(c1ccc(OC)cc1)n1c(=O)c(-c2ccccc2)nc2ccccc21 (stereo unspecified) | -13.6% (inactive)
O=C(Nc1ccccc1)C1CC(=O)n2c(nc3ccccc32)N1 (stereo unspecified) | -8.18% (inactive)
O=C(CCN1C(=O)COc2ccccc21)NCCCN1CCN(c2ccc(F)cc2)CC1 | -5.53% (inactive)
CCOC(=O)Cc1c(C)nc2c(C#N)c(C)nn2c1C | 1.59% (inactive)
CC(OC(=O)c1cc2ccccc2o1)C(=O)Nc1ccc(N2CCOCC2)cc1 (stereo unspecified) | -6.36% (inactive)
Cc1ccc(N(C(=O)c2sc(C)nc2C)C(C(=O)NC(C)(C)C)c2ccncc2)cc1 (stereo unspecified) | -19.7% (inactive)
CN1CCN(/N=C/c2ccc(-c3ccc([N+](=O)[O-])cc3)o2)CC1 | 21.4% (active)
C/C(=C/c1ccccc1)C(=O)N1CCN(c2ccccc2)CC1 | -2.58% (inactive)
O=C(CN1CCN(S(=O)(=O)c2ccc(F)cc2)CC1)NC1CC1 | 0.22% (inactive)
COc1ccc(NC(C)=O)cc1NC(=O)CN1CCN(C2c3ccccc3-c3ccccc32)CC1 | -1.12% (inactive)
COCCN(C(=O)CSCc1ccc(C)cc1)c1c(N)n(CC(C)C)c(=O)[nH]c1=O | -4.76% (inactive)
CCOc1ccc(S(=O)(=O)N2CCN(C(=O)c3oc4ccccc4c3C)CC2)cc1 | -8.52% (inactive)
O=C(CNS(=O)(=O)c1ccc2ccccc2c1)Nc1ccc(F)c(F)c1F | -7.54% (inactive)

Compound | inhibition
CCN(CCO)C(=S)Nc1cc(C(=O)OC)ccc1C(=O)OC | -1.65% (inactive)
COC(C)(C)[C@]12CC(O)(C(C)C)ON1[C@H]1CCCCC1N2O (stereo partly specified) | -0.99% (inactive)
Nc1cccc2c1C(=O)N(Cc1nnc(-c3ccccc3Br)o1)C2=O | 27.5% (active)
COc1ccc(NC(=O)/C(Cl)=C(/Cl)S(=O)Cc2ccc(C)cc2)cn1 (stereo unspecified) | 95.1% (active)
CCc1nnc(NC(=O)CSc2nc3c(c(=O)n2-c2ccccc2OC)SCC3)s1 | -4.66% (inactive)
O=[N+]([O-])c1c(NCCO)cc(Sc2nc3ccccc3s2)c2nonc12 | 86.9% (active)
Cc1ccc(S(=O)(=O)n2cnc3ccccc32)c(C)c1 | 3.17% (inactive)
O=C1C(C=NCC2CCCO2)=C(O)c2ccccc21 (stereo unspecified) | -5.23% (inactive)
Fc1ccc(N2N=C(c3cccs3)CC2c2ccco2)c(F)c1 (stereo unspecified) | -13.7% (inactive)
N#Cc1cc([N+](=O)[O-])ccc1NCC1CCCO1 (stereo unspecified) | -32.9% (inactive)
Cc1ccc(C)c(NS(=O)(=O)c2c(C)[nH]c(C)c2C(=O)N2CCCCC2)c1 | -5.02% (inactive)
C=CCn1cc(-c2cccc(C(F)(F)F)c2)cc(C#N)c1=O | 0.01% (inactive)
CCCc1c(C(=O)Nc2ccc(F)cc2)cnn1-c1ccccc1 | -3.44% (inactive)
O=C1/C(=C/c2cccs2)CCC1C1CCCC1 (stereo unspecified) | -6.88% (inactive)
O=S(=O)(c1ccc2c(c1)OCCO2)N1CCc2ccccc21 | -1.2% (inactive)
Cc1ccccc1OCCOc1ccc([N+](=O)[O-])cc1/C=N/n1cnnc1 | 7.18% (inactive)
COc1ccc(OC)c(CN2C(=O)CCC2(C)C(=O)NC2CCCCCC2)c1 (stereo unspecified) | -0.24% (inactive)
COCCCn1c(SCc2cccc(OC)c2)nc2cc(OC)c(OC)cc2c1=N | 12.2% (inactive)
